# Assay results published in PubChem BioAssay (NCI).
# Compounds without any hit were thinned out: in the full panel of roughly 83,000, 20% have a hit.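 A percent growth of 40 corresponds to 60% growth inhibition; 0 means no net growth; -100 means all cells died. Active threshold: below 10.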 Unmarked numbers belong to inactive results. Active and inactive are the calls of the source.
# How the values were obtained:
# Assay in all cases: NCI-60 one-dose screen, 48 h (100 = growth as untreated, 0 = no growth, -100 = all killed)
# Settings in all cases: 10 µM unless noted
# [1] = system: NCI-H23 lung
# [2] = system: NCI-H226 lung
# [3] = system: NCI-H322M lung
# [4] = system: HOP-62 NSCLC
# [5] = system: NCI-H460 lung
# [6] = system: HOP-92 NSCLC
# [7] = system: NCI-H522 lung
# [8] = system: A549/ATCC NSCLC
# [9] = system: 786-0 renal
# [10] = system: COLO 205 colon
# [11] = system: DU-145 prostate
# [12] = system: K-562 leukemia
# [13] = system: MALME-3M melanoma
# [14] = system: MDA-MB-231 breast
# [15] = system: RXF 393 renal
# [16] = system: SF-268 CNS
# [17] = system: SF-295 CNS
# [18] = system: SF-539 CNS
# [19] = system: UACC-257 melanoma
# [20] = system: M14 melanoma
SMILES,growth [1],growth [2],growth [3],growth [4],growth [5],growth [6],growth [7],growth [8],growth [9],growth [10],growth [11],growth [12],growth [13],growth [14],growth [15],growth [16],growth [17],growth [18],growth [19],growth [20]
C#CCOc1ccc2ncnc(NCc3cccc(NC(=O)CCl)c3)c2c1,36.6% [8.25 µM],25.3% [8.25 µM],82.3% [8.25 µM],0.209% [8.25 µM] (active),28.2% [8.25 µM],54.4% [8.25 µM],-62.8% [8.25 µM] (active),50.4% [8.25 µM],39.2% [8.25 µM],54% [8.25 µM],77.9% [8.25 µM],11.7% [8.25 µM],57.4% [8.25 µM],45.3% [8.25 µM],42.3% [8.25 µM],41.9% [8.25 µM],93.9% [8.25 µM],49.5% [8.25 µM],63.8% [8.25 µM],51.3% [8.25 µM]
O=C1/C(=C(/c2ccccc2)N2CCOCC2)Cc2ccccc21,54.1%,58.8%,98.3%,81.8%,81%,8.98% (active),-63.6% (active),77.2%,7.77% (active),-48.4% (active),-42.4% (active),35.2%,9.61% (active),8.95% (active),42%,11.3%,75.8%,-45.6% (active),65.4%,-34.7% (active)
Cn1c(NCCc2ccc(O)c(O)c2)nc2c1c(=O)n(Cc1ccc(Br)cc1)c(=O)n2C,86.4%,84.1%,87.8%,108%,94.3%,61.1%,-26.6% (active),83.9%,82%,50.5%,78.9%,81%,81.4%,69.2%,81%,68.4%,98%,79.1%,88.5%,96.5%
O=S(=O)(Nc1ccc(I)cc1F)c1ccc(-c2cnc(C3CC3)o2)cc1,71.2%,80.2%,86.2%,52.4%,38.4%,62.1%,31.2%,50.6%,69.1%,68.4%,78.2%,13.2%,50.9%,61%,73%,63.3%,28.6%,44.1%,63.1%,37.4%
COc1cccc(/C=C2\SC(=Nc3ccc(NC(C)=O)cc3)NC2=O)c1OC,92.2%,103%,94.3%,92.3%,99.7%,55.3%,89.2%,96%,67.9%,111%,85.1%,101%,107%,102%,83.1%,99%,81.3%,94.4%,100%,98.1%
O=C(COc1ccc(/C=C2\COc3ccccc3C2=O)cc1)Nc1nccs1,79%,99%,104%,94.6%,102%,64.9%,56.5%,98.3%,89.3%,127%,107%,-8.33% (active),88.5%,95.9%,96.4%,92.8%,112%,85.9%,98.5%,93.2%
Cn1cc(-c2nonc2-c2cn(C)c3ccc(F)cc23)c2cc(F)ccc21,67.6%,51.3%,97.3%,45.6%,49.9%,66%,22%,47.9%,85.7%,62.4%,81.1%,12.6%,49.5%,82.3%,46.7%,71.3%,56.4%,66.1%,71.7%,31.4%
O=C(Cn1cccc(Nc2ccccc2)c1=O)Nc1ccccc1,113%,103%,114%,105%,106%,97%,110%,106%,106%,107%,111%,108%,–,108%,100%,107%,106%,97.1%,99.6%,102%
